# Source: publication PMC7819943, “Rice protein-binding microarrays: a tool to detect cis-acting elements near promoter regions in rice”
# The full ranking holds about 68,000 sequences; the median of “fluorescence intensity (a.u.)” is about 9,100, and the highest 2% start at about 16,000. The list comes from a sample in which the highest values are over-represented; it also holds similar and randomly drawn sequences.
# Biological target: OsWRKY34 (Oryza sativa, UniProt Q0JBA9 1-250)
# Assay: protein-binding microarray (RPBM); PBS, 2% BSA, 51.3 ng/ul salmon testes DNA, 50 uM zinc acetate, 200 nM TF, 25 C, 1 h; high values mean tight binding
# Details: protein: recombinant; tags: N-terminal polyhistidine and DsRed monomer fusion (pET32a); label: CyDye5-dUTP incorporated in the synthesized complementary strand; 3' TTTTT single-stranded linker to array surface; dsDNA, one strand shown
# Outline: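 For the binding signal, per-feature fluorescence intensity was read in arbitrary units on an Axon 4000B scanner. Before scanning, a 2% BSA-blocked custom Agilent array made double-stranded with Cy5-dUTP was washed after 1 h at 25 °C with 200 nM protein and 50 µM zinc acetate. The proteins were Ni–NTA-purified transcription factors with N-terminal polyhistidine and DsRed fusions, expressed in E. coli BL21-CodonPlus.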
# Chain of OsWRKY34 (Q0JBA9 entry or part of it): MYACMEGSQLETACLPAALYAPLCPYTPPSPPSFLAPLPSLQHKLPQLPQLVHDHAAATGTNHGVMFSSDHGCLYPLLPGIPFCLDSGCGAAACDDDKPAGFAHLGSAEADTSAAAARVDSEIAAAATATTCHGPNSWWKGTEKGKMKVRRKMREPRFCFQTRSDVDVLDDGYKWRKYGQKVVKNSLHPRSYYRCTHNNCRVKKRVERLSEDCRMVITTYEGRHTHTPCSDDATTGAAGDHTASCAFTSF
row,Sequence,binding signal
1,GCTATACATCTTTCCACTACTTCTCCTCAGCTCGCTTTCCCGGAGTCACCTAGTGCAG,8130 fluorescence intensity (a.u.)
2,CCATTTGTCCACCACCACCTCCACCACCTGACACGTCGTCCGGAGTCACCTAGTGCAG,8050 fluorescence intensity (a.u.)
3,GGTTGTGTTCTTGTTGGCGAGGAGGAGAGAGGGGTGGGGTCGGAGTCACCTAGTGCAG,14700 fluorescence intensity (a.u.)
4,GAGAGGATGGAGGTGGATGAGGGAGAGGGGCGGGAGACCGCGGAGTCACCTAGTGCAG,9460 fluorescence intensity (a.u.)
5,CCCCAAAATTTTTCACCATGTCACATCAAACGTTTGAACACGGAGTCACCTAGTGCAG,8490 fluorescence intensity (a.u.)
6,AAGTACTCCCTCCGTATTTTAATGTATGACGCCGTTGACTCGGAGTCACCTAGTGCAG,9690 fluorescence intensity (a.u.)
7,GTCTCTTCTCTTCTCTCGTGCAAGGCCGGCAGTGTACCGTCGGAGTCACCTAGTGCAG,9270 fluorescence intensity (a.u.)
8,AATTTTTATATTGTTGACCTGCAGATCCTTATGTTGGACTCGGAGTCACCTAGTGCAG,8260 fluorescence intensity (a.u.)
9,TGTGGTGTGCTTGAGGTGCTTTTGAGTTTTAAATAGATTACGGAGTCACCTAGTGCAG,8520 fluorescence intensity (a.u.)
10,ATCAATTTATCACCCGCTGACTCATCTTTATTGTATCTGCCGGAGTCACCTAGTGCAG,8420 fluorescence intensity (a.u.)
11,TCACGTTCAACGTTTGACTGTTCGTCTTATTTAAAATTTTCGGAGTCACCTAGTGCAG,8400 fluorescence intensity (a.u.)
12,ATTTTTATACGGACTCTAAACTCTACTTTTAATTTTATTACGGAGTCACCTAGTGCAG,8490 fluorescence intensity (a.u.)
13,GAGATGTGTCCATATTTGTAGTATTGGGTGGTATCTATTTCGGAGTCACCTAGTGCAG,8550 fluorescence intensity (a.u.)
14,TACTACTCCCTCCGTTTCAAAATGTTTGACACCGTTGACTCGGAGTCACCTAGTGCAG,13100 fluorescence intensity (a.u.)
15,CCCAAATCCATCCAGCCCGTCGCCGCCCGCCGCCCGCCGCCGGAGTCACCTAGTGCAG,8860 fluorescence intensity (a.u.)
16,ATCATCCATATCCAGCTATACTATACTACTCGATCCCTTCCGGAGTCACCTAGTGCAG,10200 fluorescence intensity (a.u.)
17,TCTGTATTAGCGTTCGGTTGTTTTATTTGACTTTCCAAATCGGAGTCACCTAGTGCAG,8360 fluorescence intensity (a.u.)
18,TGTCGTCCTTCAGGCCAACTTTGTCTTCCTTTGTTTCGACCGGAGTCACCTAGTGCAG,16400 fluorescence intensity (a.u.)
19,AATACATTTTACCTCGATTGTTATTAGCATATTTTTTTTGCGGAGTCACCTAGTGCAG,8890 fluorescence intensity (a.u.)
20,GTGTAGGAGTAGTTAGGGTTGTTGCTTGTTGGAGGGAAAACGGAGTCACCTAGTGCAG,9460 fluorescence intensity (a.u.)
21,ATTGGATCCGGGGAGGAGGAGGTGGGGTTCGGTTTCGTGCCGGAGTCACCTAGTGCAG,11600 fluorescence intensity (a.u.)

row,Sequence,binding signal
1,TGATCTGATCTGACAATTTGGGCGGGCTGTGTTTTATGAACGGAGTCACCTAGTGCAG,12900 fluorescence intensity (a.u.)
2,ACACCGTTGACTTTTCGACTAACGTTTGACCATTTGTTTTCGGAGTCACCTAGTGCAG,49300 fluorescence intensity (a.u.)
3,AACGGCAGCAGATCCACCAAACCCCACACCCTCTCCAAATCGGAGTCACCTAGTGCAG,8600 fluorescence intensity (a.u.)
4,CATCTGCACGCATATATATCTGTAAACTCAGCGCGTTTTTCGGAGTCACCTAGTGCAG,8100 fluorescence intensity (a.u.)
5,TATTATTATGATGGGTTTGTATATTAAAATTGTCAGTTTGCGGAGTCACCTAGTGCAG,8110 fluorescence intensity (a.u.)
6,TATACCTCTCTCTCTCTCTCTCTCTCTCTCTCTCTCTCTTCGGAGTCACCTAGTGCAG,8280 fluorescence intensity (a.u.)
7,TTGAAACTAAACAAGGCATTTAGCTCAAACCCTCATTGACCGGAGTCACCTAGTGCAG,8470 fluorescence intensity (a.u.)
8,CCCTCCTTCCCTTTTAGTGGGTCTGTTTTCTTGGAGCGCGCGGAGTCACCTAGTGCAG,8600 fluorescence intensity (a.u.)
9,AGATGTTTTGACTTTAGTCAAAGTCAAACTGCTTTAAGTTCGGAGTCACCTAGTGCAG,11800 fluorescence intensity (a.u.)
10,TTATTTTTCGTTCCTTCTTTTTTTCTCTCTCACTTTTCTCCGGAGTCACCTAGTGCAG,11300 fluorescence intensity (a.u.)
11,AATGTATGACGCCGTTGACTTTTTATCAAACGTTTGACCACGGAGTCACCTAGTGCAG,34800 fluorescence intensity (a.u.)
12,TCCATGCAGTCTTCTTCTTCTGCAGCCTATGCTGTTAGTCCGGAGTCACCTAGTGCAG,11700 fluorescence intensity (a.u.)
13,CGGGGCCCAACGAGGTGGCGCCGTGGCTGGTGGGGCGGGTCGGAGTCACCTAGTGCAG,9270 fluorescence intensity (a.u.)
14,GGGCGCGATGGGTTGGGGTGTGTTTCCGTGGATTGATGACCGGAGTCACCTAGTGCAG,21100 fluorescence intensity (a.u.)
15,TATGCATCACCTCGTAATCCACAACTGACTTACCCTTTCTCGGAGTCACCTAGTGCAG,12300 fluorescence intensity (a.u.)
16,GCGCTTCGATTTGGTTTGGTTTGATTCGGTTTGCGAGATGCGGAGTCACCTAGTGCAG,8780 fluorescence intensity (a.u.)
17,GGCAAACAATGCTCTCAGCCTCGCTTAGCTTTCACTCCACCGGAGTCACCTAGTGCAG,8030 fluorescence intensity (a.u.)
18,GAGGCTGGGCTGGGCGGGCGTATCGTTCCTGCTCCCGGAGCGGAGTCACCTAGTGCAG,25400 fluorescence intensity (a.u.)
19,GCGGGATGGGGAGGCGGCGCCGCGAGGAGGAGGGGATGGGCGGAGTCACCTAGTGCAG,11900 fluorescence intensity (a.u.)
20,CCGGTATTGATGTGTTCCCCAAGCCAAAAAAAAAAAGAAGCGGAGTCACCTAGTGCAG,64800 fluorescence intensity (a.u.)
21,GCACTACCTTCACCATTTTTTTTGATTTTTTTCTTTTTTTCGGAGTCACCTAGTGCAG,8270 fluorescence intensity (a.u.)

row,Sequence,binding signal
1,TCAACCATAATCACTAGTGTCACAAACACCTTGAAATTCACGGAGTCACCTAGTGCAG,8120 fluorescence intensity (a.u.)
2,TATTCGATTTTGGGTGGTGGTTGTTAAGTTGGCATTTGCACGGAGTCACCTAGTGCAG,18300 fluorescence intensity (a.u.)
3,CGCGTAACCCACCCAATGTTTCACTCCTGCAGCACTTGACCGGAGTCACCTAGTGCAG,9370 fluorescence intensity (a.u.)
4,ATGAATTAGGTGTGGTTCTCTTTAATCTGTTATTAGTCATCGGAGTCACCTAGTGCAG,11000 fluorescence intensity (a.u.)
5,CTGCTGCATCTGCACTGCATGGCCATGCCCACACACTTGGCGGAGTCACCTAGTGCAG,8050 fluorescence intensity (a.u.)
6,TATATATATATATATATATAGATTTATTGACATCTATATGCGGAGTCACCTAGTGCAG,9230 fluorescence intensity (a.u.)
7,ACTTGTATTCTTCCTCGTCTTCCTCTTCTGTATTTCTGGTCGGAGTCACCTAGTGCAG,8140 fluorescence intensity (a.u.)
8,GGTTTTTATGGGGTTGCTCTTTGATTTTTTTTTTCTCCTGCGGAGTCACCTAGTGCAG,12200 fluorescence intensity (a.u.)
9,TTTTTCCCTGAAGCTCCTGTGTGTCATCTCTCTTTTTCTTCGGAGTCACCTAGTGCAG,11100 fluorescence intensity (a.u.)
10,GCGCCCTCCGACTCCGACGGCTTCTTGTTCTCGTTGACGCCGGAGTCACCTAGTGCAG,8950 fluorescence intensity (a.u.)
11,CGTCACTTTTTTTTCTCCCCTATTTCTTTTCTCCTTTTCTCGGAGTCACCTAGTGCAG,10900 fluorescence intensity (a.u.)
12,TTGTTTGACTCTTTTTTAATTAAATTTCTATAAGTTTAATCGGAGTCACCTAGTGCAG,8280 fluorescence intensity (a.u.)
13,GGTGATCTTTGTATTCTTTTTCTGCAGCGAACATATAGCTCGGAGTCACCTAGTGCAG,16300 fluorescence intensity (a.u.)
14,CGTGGTAATTTTTATTGGTAAGTGGTGGTGAAGTGGGTGACGGAGTCACCTAGTGCAG,8300 fluorescence intensity (a.u.)
15,ATATTCCCTCCGTTTTGAAATGTTTGACGCCGTTGACTTTCGGAGTCACCTAGTGCAG,17000 fluorescence intensity (a.u.)
16,TTTGTACCCGTTTTCTACTTTTTTTGTTTCATATTATTAACGGAGTCACCTAGTGCAG,10900 fluorescence intensity (a.u.)
17,GGAGGATGCGGGTGGTGGTGGAGGAGGAGGAGGCCGAGGTCGGAGTCACCTAGTGCAG,12400 fluorescence intensity (a.u.)
18,CTATACTCACCCACTTGCCAATTTGCCATTGCCAACACCTCGGAGTCACCTAGTGCAG,9100 fluorescence intensity (a.u.)
19,CCTTGACAGATTAATCCTACGTTTTGACCCCATATGTTTTCGGAGTCACCTAGTGCAG,8880 fluorescence intensity (a.u.)
20,ATAAATTATTAGTACTATTCCATATACTACATTTTCTTCTCGGAGTCACCTAGTGCAG,8440 fluorescence intensity (a.u.)
21,CTCTGTGTTGTTTTTGGCATGTGTTTGATATTTGGAGTTCCGGAGTCACCTAGTGCAG,16600 fluorescence intensity (a.u.)

row,Sequence,binding signal
1,TATTTGGTTTTGTAGGGGTTGGTTTGGGAAAATTGGAAAGCGGAGTCACCTAGTGCAG,16400 fluorescence intensity (a.u.)
2,ACCATTAACTTTTTCTTAATTCGTTTCACTATTTTTTTAACGGAGTCACCTAGTGCAG,9500 fluorescence intensity (a.u.)
3,ATTTTACTCTTTTGACTATATTGGTTCGGTTGAAGTTTTACGGAGTCACCTAGTGCAG,23100 fluorescence intensity (a.u.)
4,ATTGGTGGTAATCGGAGGTGGAGGTGGGCGTGATGATCTCCGGAGTCACCTAGTGCAG,11100 fluorescence intensity (a.u.)
5,AGCACCGGTGGCAGCGGCGGACCGTGGAGGGAGGGAGGGGCGGAGTCACCTAGTGCAG,9770 fluorescence intensity (a.u.)
6,ATCGCTGGCTTATCATACTCTATTATACCTGCTCTAAGGACGGAGTCACCTAGTGCAG,10000 fluorescence intensity (a.u.)
7,CACTGCCACTCGCCACCCAGCTCCGTCCTATGCCTCCGCGCGGAGTCACCTAGTGCAG,12400 fluorescence intensity (a.u.)
8,TTGCGTTTTGGGTGGTGAATTTTGATTTTGATTCTTTTTTCGGAGTCACCTAGTGCAG,12700 fluorescence intensity (a.u.)
9,GACTTTTTAGCACATGTTTGACCGTTCGTCTTATTCAAAACGGAGTCACCTAGTGCAG,10800 fluorescence intensity (a.u.)
10,GTTGGTTTTTACATTTGTTTGCTCGAGTCATATATGTCGTCGGAGTCACCTAGTGCAG,9010 fluorescence intensity (a.u.)
11,GGTGTGATATATCTGGTTTTGTGGTTCGGTGGGGTAATTCCGGAGTCACCTAGTGCAG,22000 fluorescence intensity (a.u.)
12,TTTCATTTCACTCGCTGGCATTTCATCTCCTTGACCTATCCGGAGTCACCTAGTGCAG,9400 fluorescence intensity (a.u.)
13,GGGCATTGAGTGGTGGGGACGTGTGGGAGGCAGGCGGAGACGGAGTCACCTAGTGCAG,9540 fluorescence intensity (a.u.)
14,AGCCTACCAGCTGCACCGCAAATGCCGTGTACTGCTTTCTCGGAGTCACCTAGTGCAG,8340 fluorescence intensity (a.u.)
15,TCCGTCGTCTTCCTTTACTGGTTCTATGTCTTCTCAGTAACGGAGTCACCTAGTGCAG,10800 fluorescence intensity (a.u.)
16,TTTTCTCACATGTTTGACCATTCGTCTTATTCAAAAATTTCGGAGTCACCTAGTGCAG,9990 fluorescence intensity (a.u.)
17,GGTTATTTATTTTTATTGGTTTCCCCATTACTGTTGACAGCGGAGTCACCTAGTGCAG,8360 fluorescence intensity (a.u.)
18,CGTATACCTCGGAGAAGTTCTCATCCGCTGACGTGTCCCGCGGAGTCACCTAGTGCAG,19600 fluorescence intensity (a.u.)
19,AGATTGTGGTGGGTGTTGATTGTGGTGATCTTGTCCCCTCCGGAGTCACCTAGTGCAG,13000 fluorescence intensity (a.u.)
20,CCGTCGTCGTCTTCGTCTTCCTCAGTTTATCTCCATTTCTCGGAGTCACCTAGTGCAG,13800 fluorescence intensity (a.u.)
21,ACGGTGTATATTTGTGGTGTGGCGGGTGTGGCATTGGATTCGGAGTCACCTAGTGCAG,16700 fluorescence intensity (a.u.)
